Screening data as filed in PubChem.
HIV Env fusion: inhibitors of HIV-1 Env-driven cell-cell fusion, primary screen, HeLa-JRFL effector, CEM21 target cells, luciferase | AID 651610, 2012 | hit rate 1.1% among 360,000 | inhibition, % at 12.3 µM;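 active means mean replicate inhibition score of at least 50 and every replicate individually at or above 50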;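 further: 0% = plate neutral controls and 100% = maraviroc near 300 nM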
F508del corr: F508del CFTR correction, initial screen, CFBE line, single point; CFBE cells, YFP halide quenching; stimulated with forskolin plus potentiator P3; % fluorescence drop versus neutral controls; hit rate 0.36% among 350,000; AID 720511, 2013; activity (quench increase), % at 7.58 µM;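 active means mean added fluorescence quench of at least 8% versus neutral control, with both replicates also reaching 8%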;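 further: cells transiently co-express mutant CFTR-F508del with the halide-sensitive YFP; corrector assay measuring rescue of mutant channel to the surface after 24 h compound exposure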
PAX8 inh HTS: inhibitors of PAX8-driven TPO luciferase reporter, primary screen, RMG-I cells, single concentration | SteadyGlo, 24 h | inhibition, % at 12.6 µM | hit rate 1.2% among 360,000;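 active means mean replicate inhibition at least 60% with every replicate also reaching 60%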;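 further: luciferase light reporting Pax8 driven TPO promoter activity; plate controls were median of neutral control wells for no effect and mitoxantrone controls for full effect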
INS-1E GSIS act: GLuc luminescence reporter in INS-1E cells, primary screen for activators of glucose-dependent secretion of insulin; INS-1E GLuc reporter insulin secretion, 2-3 h; activation, % at 16.6 µM; hit rate 0.61% among 370,000; AID 743287, 2014;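 active means lowest replicate activation of at least 40%, so every replicate reaches that level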;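 further: 0% = median of neutral control wells and 100% = median of IBMX positive control wells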
EWS-Fli inh: EWS/Fli-driven NR0B1 reporter inhibitors, primary screen, A673 cells, NR0B1 luciferase, luminescence, MLPCN library. viability-normalised. hit rate 0.67% among 350,000. inhibition, % at 12.6 µM. AID 651661, 2012;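 active means mean inhibition of at least 50% after viability correction, with every replicate also passing that limit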;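 further: firefly luciferase signal divided by Alamar Blue viability fluorescence both relative to DMSO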
PGC1a acetyl inh: inhibitors of PGC1a acetylation signal, primary screen, cell-based, U2OS, AlphaScreen, inhibitor mode. AlphaScreen anti-acetyl-lysine; with virally co-expressed GCN5 acetyltransferase. inhibition, % at 15.6 µM. hit rate 0.17% among 350,000. AID 651687, 2012;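 active means every replicate shows inhibition of at least 40%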;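 further: 0% = neutral control wells and 100% = positive control wells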
Numbers without * were called inactive; ? = inconclusive; . = not tested or not shown; [ ] = another dose, or the depositor's remark. A selection: hits, their analogues and other compounds. The true share with any hit is near 2.7%.

SMILES	HIV Env fusion	F508del corr	PAX8 inh HTS	INS-1E GSIS act	EWS-Fli inh	PGC1a acetyl inh
O=C(c1ccc2ccccc2n1)N1CCN(S(=O)(=O)c2ccc(Cl)cc2)CC1	56*	-2	14	.	9	4
COc1ccc(C(=O)NCC(=O)N2CCN(c3ncccn3)CC2)cc1OC	7	1	-10	37	-12	-3
COc1ccccc1C1CC(=O)Nc2cc(C)c(C)cc21 (stereo not given)	6	?	53	-20	54*	.
CO[C@H]1CN(C)C(=O)c2ccc(NS(=O)(=O)c3cn(C)cn3)cc2OC[C@@H](C)NC[C@@H]1C	.	-1	.	-1	-2	-3
COc1ccc(S(=O)(=O)N(C)C[C@@H]2Oc3ccc(N(C)C)cc3C(=O)N([C@H](C)CO)C[C@@H]2C)cc1	59*[16.7 µM]	-1	0	2	1	-14
CNC(=O)c1cc(Oc2ccc(NC(=O)Nc3ccc(Cl)c(C(F)(F)F)c3)cc2)ccn1	62*	-3	96*	.	22	7
CN(C(=O)COC(=O)C1CCN(S(=O)(=O)c2ccc(Cl)cc2)CC1)C1CCS(=O)(=O)C1 (stereo not given)	51	-2	6	11	8	-3
CN(C)CCCN(C(=O)c1ccc([N+](=O)[O-])s1)c1nc2cc3c(cc2s1)OCCO3	-11	-1	-22	9	.	.
CC[C@@H]1CC=CC[C@@H](C)Oc2ccccc2C(=O)N(C)[C@@H](C(C)C)C(=O)N1 (mixture of isomers)	.	.	.	2	.	.
O=C(CN(C1CCCCC1)S(=O)(=O)c1ccccc1)NCC1CCCO1 (stereo not given)	6	-1	-9	24	1	1
O=C(NC1CCCCC1)C(c1cccs1)N(C(=O)Cc1c[nH]c2ccccc12)c1ccc(F)cc1 (stereo not given)	87*	.	97*	.	.	-5
COC(=O)C[C@H]1CC[C@@H]2[C@H](COc3ccc(NC(=O)c4cccc(Cl)c4)cc3C(=O)N2C)O1	4[16.7 µM]	.	-12	0	34	.
CC(C)CC#Cc1cnc2c(c1)C(=O)N([C@H](C)CO)C[C@H](C)[C@H](CN(C)S(C)(=O)=O)O2	-85[16.7 µM]	-1	.	-3	-9	28
Cn1c(=O)c(Nc2ccc(O)cc2)c2c3c(cccc31)C(=O)c1ccccc1-2	.	1	83*	9	-12	.
CC#CC[N+](C)(C)CCCCCCCCCCCC	62*	4	83*	-35	26	.
COc1ccc(S(=O)(=O)N(C)C[C@@H]2Oc3ccc(NC(=O)C4CCCCC4)cc3C(=O)N([C@@H](C)CO)C[C@H]2C)cc1	-8[16.7 µM]	-3	.	-7	-2	-3
COc1ccc(S(=O)(=O)Nc2ccc3c(c2)C(=O)N([C@H](C)CO)C[C@H](C)[C@H](CN(C)Cc2ccc(Cl)c(Cl)c2)OCCCC[C@H](C)O3)cc1	.	1	?	-2	3	-2
COc1ccc(CCn2c(NN=C(C)C)nc3c2c(=O)[nH]c(=O)n3C)cc1	-2	9.8*	0	1	-4	-4
CN1C[C@@H]2[C@H](c3ccccc31)[C@H](CO)N2Cc1ccccc1Cl	.	-3	109*	6	7	7
Cc1sc(NC(=O)Cc2ccc3c(c2)OCO3)nc1-c1ccc2c(c1)CCN2C(=O)c1ccccc1F	74*	.	15	-16	.	.
COc1ccc(CN(C)C[C@@H]2OCCCC[C@@H](C)Oc3ccc(NS(=O)(=O)c4ccc(Cl)cc4)cc3C(=O)N([C@H](C)CO)C[C@H]2C)cc1	16[16.7 µM]	2	17	-23	6	-13
O=S(=O)(NC[C@H]1CC[C@@H]2[C@@H](CN2Cc2cccc(-c3ccccn3)c2)O1)c1ccccc1	-5[16.7 µM]	0	-6	.	7	-1
CO[C@H]1CN(C)C(=O)c2ccc(NC(=O)c3cnccn3)cc2OC[C@H](C)NC[C@H]1C	-9[16.7 µM]	-3	.	1	4	1
CN1CCN(CCCNC(=O)c2ccc(/C=C3\Sc4ccccc4N(Cc4ccc(F)cc4)C3=O)cc2)CC1	8	1	12	76*	23	3
CCN(CC)CCNCc1ccc(Br)cc1OCC(=O)NCc1ccccc1	10	0	4	62*	4	1
SMILES	HIV Env fusion	F508del corr	PAX8 inh HTS	INS-1E GSIS act	EWS-Fli inh	PGC1a acetyl inh
C=CCN=C1NC(c2ccc(Cl)cc2)C(C(=O)OC)=C(C)N1C (stereo not given)	55*	-1	-1	7	-18	.
CCCN1[C@@H]2c3ccc(C4=CCCC4)c(=O)n3C[C@@H]2[C@@H](CO)[C@@H]1C(=O)NCCCN(C)C	.	-1	.	6	0	.
CCOC(=O)N(O)c1ccc(C=Cc2ccccc2)cc1	-38	1	-71	6	-63	49*
CC[N+]1=C(C)C(C)(C)c2cc(C)ccc21	26	-19	96*	-43	28	-6
O=C(Nc1ccc(F)cc1)N[C@H]1CC[C@H](CCNC(=O)c2ccccc2F)O[C@H]1CO	.	3	.	5	10	3
Cc1ccc2nc(-c3ccc(N)cc3)sc2c1	-113	-1	13	-3	69*	0
CC(C)(C=O)C1=CC(=O)c2ccccc2C1=O	17	.	65*	-35	.	.
O=C(Nc1ccc(OCC(F)(F)C(F)F)c(C(F)(F)F)c1)c1ccccc1O	78*	.	100*	.	.	-13
CN(C)CC(=O)N1C[C@@H]2N[C@H](C1)C2c1ccc(/C=C/c2ccccc2)cc1 (stereo not given in full)	.	-7	-92	26	14	-6
COc1cc(C(=O)NC(=S)Nc2ccc(NC(=O)c3ccco3)cc2)cc(OC)c1OC	21	.	10	4	.	.
CC(=O)c1c(C)[nH]c(C(=O)Nc2ccc(C)c(C)c2)c1C	-163	.	.	.	.	-9
Cc1ccc(-c2cc(-c3ccccc3)no2)cc1	-240	2	-24	.	59*	-7
C[C@@H]1CCCCO[C@H](CN(C)S(=O)(=O)c2cccs2)[C@@H](C)CN([C@H](C)CO)C(=O)c2cc(NC(=O)Nc3ccc(C(F)(F)F)cc3)ccc2O1	28[16.7 µM]	3	11	-23	-11	10
